Source: PubChem (The Scripps Research Institute Molecular Screening Center)
PME-1 inh: PME-1 (human) inhibition; inhibition, % at 5.9 µM; recombinant PME-1, FP-Rh probe fluorescence polarization; AID 2130; Q9Y570; 320,000 tested, 0.53% active;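 active = inhibition above the campaign mean of all compounds plus 3 SD, cut at about 26% in these data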;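 also: competitive labeling of PME-1 active site by serine hydrolase directed probe; 0% = PME-1 with DMSO and 100% = wells lacking PME-1 enzyme; inhibitors block probe labeling so polarization falls and inhibition rises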
GSTO1 inh: GSTO1 inhibition, counter-screen for RBBP9 inhibitors | recombinant GSTO1, activity-based probe fluorescence polarization | inhibition, % at 5.96 µM | AID 1974 | P78417 | 300,000 tested, 1.1% active;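 active = inhibition above the campaign mean inhibition plus 3 SD, cut at about 35% in these data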;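 also: 0% = GSTO1-1 with DMSO and 100% = wells lacking GSTO1-1 enzyme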
Fam108B inh: blocks mouse Fam108B hydrolase in RBBP9 counter-screen. 300,000 tested, 0.33% active. AID 1947. recombinant Fam108B, FP-Rh probe fluorescence polarization. inhibition, % at 9.51 µM;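 active = inhibition above the screen mean inhibition plus 3 SD, computed separately per campaign, cut at about 18% in these data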;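 also: inhibitors lower polarization as less probe binds the enzyme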
LYPLA1 inh: blocks human lysophospholipase 1, a PME1 counter-screen; O75608; recombinant LYPLA1, FP-Rh probe fluorescence polarization; inhibition, % at 5.9 µM; 320,000 tested, 0.16% active; AID 2174;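 active = inhibition above the mean of all tested compounds plus 3 SD, set per campaign, cut at about 14% in these data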;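 also: inhibitors block serine hydrolase probe labeling of LYPLA1 so polarization falls; 0% = enzyme with DMSO and 100% = wells lacking LYPLA1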
Target sequence (O75608 whole entry, looked up): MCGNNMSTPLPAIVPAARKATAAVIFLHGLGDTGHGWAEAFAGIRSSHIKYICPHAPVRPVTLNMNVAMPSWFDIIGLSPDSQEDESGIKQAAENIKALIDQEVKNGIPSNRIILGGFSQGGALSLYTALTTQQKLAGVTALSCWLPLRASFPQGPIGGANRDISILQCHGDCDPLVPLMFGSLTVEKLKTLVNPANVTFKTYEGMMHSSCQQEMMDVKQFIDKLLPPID
LYPLA2 counter: blocks human lysophospholipase 2, a PME1 counter-screen; 320,000 tested, 0.38% active; inhibition, % at 5.9 µM; O95372; recombinant LYPLA2, FP-Rh probe fluorescence polarization;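 active = inhibition above the screen-wide mean plus 3 SD, limit set per campaign, cut at about 26% in these data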;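 also: 0% = LYPLA2 with DMSO and 100% = wells lacking LYPLA2 enzyme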
PREPL inhibitor: inhibitors of human prolyl oligopeptidase-like enzyme PREPL. 320,000 tested, 0.68% active. inhibition, % at 5.96 µM. Q4J6C6. recombinant PREPL, fluorescence polarization activity-based probe. AID 2751; in the data active = inhibition above about 43%;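 also: 0% = enzyme with DMSO and 100% = wells lacking enzyme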
LYPLA1 confirm: LYPLA1 (human) inhibition, confirmation counter-screen; shares compounds with LYPLA1 inh; recombinant LYPLA1, FP-Rh probe fluorescence polarization; inhibition, % at 5.9 µM; 480 tested, 69% active; AID 2233;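 active = mean inhibition across replicates above the hit cutoff set in the primary screen, cut at about 15% in these data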;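 also: loss of FP-Rh probe labeling of LYPLA1 seen as lower polarization; 0% = LYPLA1 with DMSO and 100% = wells lacking LYPLA1 enzyme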
Numbers without * were called inactive; nt = no result shown; + = active, no number. In the library only some 1.9% were active in any assay of this set; here they are far more common.

SMILES	PME-1 inh	GSTO1 inh	Fam108B inh	LYPLA1 inh	LYPLA2 counter	PREPL inhibitor	LYPLA1 confirm
CCN(CC)S(=O)(=O)c1cccc(-c2nnc(SCCOc3ccccc3C)o2)c1	-1	-1	-1	29*	-8	7	34*
O=C1CCN(C(=O)/C=C/c2ccccc2)c2ccccc21	0	-7	-1	15*	13	-8	23*
O=C1C=C(c2cccc3c2oc2ccccc23)C[C@@H](c2ccc(F)cc2)C1	-8	nt	nt	-6	-14	-26	nt
CSC(=NC#N)N1CCN(c2ccc(Cl)cc2)CC1	0	7	-5	17*	6	1	19*
COC(=O)c1ccc(COc2ccccc2/C=C(\C#N)C(=O)Nc2ccc(C)cc2C)cc1	6	6	-7	16*	5	4	-4
O=C1NC(Cc2c[nH]c3ccccc23)C(=O)N1Cc1ccccc1 (stereo not given)	2	2	2	0	-1	-12	nt
CCOC(=O)C(C)On1c(-c2ccc(Cl)cc2)nc2ccc([N+](=O)[O-])cc21 (stereo not given)	19	-8	4	-4	-9	31	nt
CCC(=O)N1CCN(c2ccc(NC(=O)c3cc4ccccc4o3)cc2Cl)CC1	3	-7	-1	-2	6	43	nt
COc1ccccc1C(=O)NCCC(=O)NCC1CCCO1 (stereo not given)	-6	nt	nt	0	4	3	nt
CCN1C(=O)c2cccc3c(N)ccc(c23)C1=O	23	11	12	15*	23	12	12
COc1ccc([N+](=O)[O-])cc1NC(=O)C(C)N1CCN(C(=O)c2ccco2)CC1 (stereo not given)	-5	-6	-4	16*	-2	7	22*
Cn1nnnc1SCC(=O)Nc1ccccc1C(=O)NCc1ccccc1	5	-7	-2	-1	-3	-5	nt
COc1ccc(NC(=O)CN(C)CC(=O)N2CC(=O)Nc3ccccc32)cc1	nt	nt	nt	nt	nt	18	nt
CC(C)(C)[C@@H]1COC(=O)[C@H](Cc2ccc(F)cc2)CC/C=C\C[C@H](CC(=O)N(CCO)Cc2ccccc2)C(=O)N1	nt	nt	nt	nt	nt	41	nt
O=c1c2ccccc2ncn1-c1ccc([N+](=O)[O-])cc1[N+](=O)[O-]	-1	23	-7	-1	8	14	nt
O=C(c1ccc(Cl)nc1)N1CCN(C/C=C/c2ccccc2)CC1	-2	3	0	3	8	20	nt
CC(C)(C)NC(=O)NC(=O)C[n+]1ccc(Cc2ccc([N+](=O)[O-])cc2)cc1	2	19	3	-1	3	12	nt
CCN(CC)S(=O)(=O)c1cccc(-c2nnc(SCCOc3ccccc3)o2)c1	-10	-4	-6	41*	1	5	51*
O=C(O)c1ccc(CSc2nc3ccccc3c(=O)n2-c2ccccc2)cc1	2	4	-2	17*	22	-6	27*
O=C(CC1N=C(Cc2ccccc2)NNC1=O)N/N=C/c1ccc([N+](=O)[O-])cc1 (stereo not given)	11	0	1	26*	-3	-2	23*
CCOCCn1c(=NC(=O)c2ccc(S(=O)(=O)N3CCOCC3)cc2)sc2cc(S(N)(=O)=O)ccc21	9	-2	-1	15*	15	-4	15*
CS(=O)(=O)N1CCN=C1SCc1ccc([N+](=O)[O-])cc1	4	1	4	+	5	0	0
CCCCC1OC23CCCCC2C(C#N)(C#N)C1(C#N)C(=N)O3 (stereo not given)	10	7	4	15*	17	11	2
O=S(=O)(Nc1ccccc1F)c1cccc(NC(=S)NCCN2CCOCC2)c1	nt	nt	nt	nt	nt	9	nt
CSCCC(NC(=O)c1ccccc1Br)C(=O)NNC(=O)c1ccco1 (stereo not given)	1	nt	nt	5	7	-2	nt
COc1ccccc1C(=O)Nc1ccc2c(c1)nc1n2CCN(Cc2ccccc2)C1	-18	-9	1	28*	11	-2	4
O=C(COc1ccccc1)N1CCN(c2ccc([N+](=O)[O-])c(N3CCCCC3)c2)CC1	-2	3	-1	12	5	16	nt
O=C(c1cn(Cc2ccccc2)nc1-c1cccnc1)N1CCc2ccccc2C1	6	nt	nt	1	3	21	nt
